# The sample as a whole holds a higher share of the strongest signals than the screen did.
# Legend:
# Assay in all cases: glycan array binding signal (z-score within array); higher = stronger binding
# Conditions in all cases: glycan notation: IUPAC condensed, linker removed
# [1] = target: Fuc(a1-2)Gal(b1-3)GlcNAc6S
# Procedure, shortened: (§1)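 Glycan array data were curated from 3228 arrays in the Consortium for Functional Glycomics database and kept only where the protein sequence was available. Glycan names were converted to IUPAC-condensed notation, and columns mapping to the same glycan were averaged. The binding signal is a within-array Z-score, averaged across arrays of the same protein sequence at different concentrations or buffers and across linkers. Negative Z-scores can be read as non-binding.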
# [2] = target: Fuc(a1-2)Gal(b1-4)GlcNAc(b1-3)Gal(b1-4)GlcNAc(b1-2)Man(a1-3)[Fuc(a1-2)Gal(b1-4)GlcNAc(b1-3)Gal(b1-4)GlcNAc(b1-2)Man(a1-6)]Man(b1-4)GlcNAc(b1-4)GlcNAc
# Procedure, shortened: as §1
# [3] = target: Fuc(a1-2)Gal(b1-4)[Fuc(a1-3)]GlcNAc(b1-2)[Fuc(a1-2)Gal(b1-4)[Fuc(a1-3)]GlcNAc(b1-4)]Man(a1-3)[Fuc(a1-2)Gal(b1-4)[Fuc(a1-3)]GlcNAc(b1-2)Man(a1-6)]Man(b1-4)GlcNAc(b1-4)GlcNAc
# Procedure, shortened: as §1
# [4] = target: Fuc(a1-2)[Gal(a1-3)]Gal(b1-3)GlcNAc
# Procedure, shortened: as §1
# [5] = target: Fuc(a1-2)[Gal(a1-3)]Gal(b1-4)GlcNAc(b1-2)Man
# Procedure, shortened: as §1
# [6] = target: Fuc(a1-2)[Gal(a1-3)]Gal(b1-4)GlcNAc(b1-6)GalNAc
# Procedure, shortened: as §1
# [7] = target: Fuc(a1-2)[GalNAc(a1-3)]Gal(b1-4)GlcNAc(b1-2)Man(a1-3)[Fuc(a1-2)[GalNAc(a1-3)]Gal(b1-4)GlcNAc(b1-2)Man(a1-6)]Man(b1-4)GlcNAc(b1-4)GlcNAc
# Procedure, shortened: as §1
# [8] = target: Fuc(a1-2)[GalNAc(a1-3)]Gal(b1-4)GlcNAc(b1-6)GalNAc
# Procedure, shortened: as §1
# Gal(a1-3)Gal(b1-3)GlcNAc = target: Gal(a1-3)Gal(b1-3)GlcNAc
# Procedure, shortened: as §1
# [9] = target: Gal(a1-3)Gal(b1-3)GlcNAc(b1-2)Man(a1-3)[Gal(a1-3)Gal(b1-3)GlcNAc(b1-2)Man(a1-6)]Man(b1-4)GlcNAc(b1-4)GlcNAc
# Procedure, shortened: as §1
# [10] = target: Gal(a1-4)Gal(b1-4)GlcNAc(b1-3)Gal(b1-4)Glc
# Procedure, shortened: as §1
# Gal(b1-3)Gal(b1-4)GlcNAc = target: Gal(b1-3)Gal(b1-4)GlcNAc
# Procedure, shortened: as §1
# [11] = target: Gal(b1-3)GlcNAc(a1-6)Gal(b1-4)GlcNAc
# Procedure, shortened: as §1
# Gal(b1-3)GlcNAc6S = target: Gal(b1-3)GlcNAc6S
# Procedure, shortened: as §1
# [12] = target: Gal(b1-3)[Neu5Ac(a2-6)]GlcNAc(b1-4)Gal(b1-4)Glc
# Procedure, shortened: as §1
# [13] = target: Gal(b1-4)GlcNAc(b1-2)[Gal(b1-4)GlcNAc(b1-6)]Man(a1-6)[Gal(b1-4)GlcNAc(b1-2)Man(a1-3)]Man(b1-4)GlcNAc(b1-4)GlcNAc
# Procedure, shortened: as §1
# Gal(b1-4)GlcNAc6P = target: Gal(b1-4)GlcNAc6P
# Procedure, shortened: as §1
# [14] = target: Gal3S(b1-3)[Fuc(a1-4)]GlcNAc
# Procedure, shortened: as §1
# Gal6S(b1-4)Glc = target: Gal6S(b1-4)Glc
# Procedure, shortened: as §1
# [15] = target: GalNAc(b1-3)Gal(a1-4)Gal(b1-4)GlcNAc(b1-3)Gal(b1-4)Glc
# Procedure, shortened: as §1
# GalNAc(b1-3)GalNAc = target: GalNAc(b1-3)GalNAc
# Procedure, shortened: as §1
# GalNAc(b1-3)GlcNAc = target: GalNAc(b1-3)GlcNAc
# Procedure, shortened: as §1
# [16] = target: Man(a1-2)Man(a1-3)[Man(a1-2)Man(a1-6)]Man(a1-6)[Man(a1-2)Man(a1-2)Man(a1-3)]Man(b1-4)GlcNAc(b1-4)GlcNAc
# Procedure, shortened: as §1
# [17] = target: Man(a1-3)[Man(a1-6)]Man(a1-6)[Man(a1-2)Man(a1-3)]Man(b1-4)GlcNAc(b1-4)GlcNAc
# Procedure, shortened: as §1
binder,measurement,setting,value
SialidaseA (Arthrobacter ureafaciens) (protein) MRSNSTSAPSLVRRAATGVLTCAVSIGLLAGLGLPAQAAPTPPNSPTLPPGSFSETNLAADRTAANFFYRIPALTYLGNDVVLAAWDGRPGSAADAPNPNSIVQRRSTDGGKTWGPVQVIAAGHVADASGPRYGYSDPSYIYDAEANKVFAFFVYSKDQGFGGSQFGNDDADRNVISSAVIESSDAGVTWSQPRLITSVTKPGTSKTNPAAGDVRSNFASSGEGIQLKYGPHKGRLIQQYAGDVRQADGSNKIQAYSVYSDDHGVTWHKGANVGDRMDENKTVELSDGRVLLNSRDNANRGYRKVAVSTDGGATYGPVSQDTELPDPANNGAIARMFPNAAQGSADAKKLIFTNANSKTGRENVSARVSCDDGETWPGVRTIRSGFSAYSTVTRLADGKFGVLYEGNYTDNMPFATFDDAWLNYVCAPLAVPAVNIAPSATQEVPVTVTNQEATTLSGATATVYTPSGWSATTVPVPDVAPGASVTVTVALTAPADASGPRSLNAAFTTADGRVSQFTFTATTPVAPQVGLTITGSAPARDVAANPYQAGDVLGYTLNVKSTANVAANSVPLTGTFDSGFLPPAAPNCRYNNLAAGASYNCTTAKHTITAADMERGYFVPEATFSITSTTTPSLTKTVQFTGAAVALRDGLISADISGARTDVGRDLATRPYAAGELVPYAFTVKNTSPFVEQVVPTAGNFSPFLPAGAGNCRYLSLPAGQSYECATPRHAVTAEEVEQGFFVPDTTWEVSAAGQSTRTYRINGGEVDLLVRDAALSATVVAEWKDADGDRFASAGDPVTFTYTVGNAGNVALTGLEAPDAGISLPFLAPGDTATATREHVLTAADVAGGSLAASAFEATARNGSKEVTATAEGQPLELKVQPAQPSKEPELTVQDLEDQTPPFDLGTAFKYRTGQKVSLAGLEYGQWYYVYLNKTGYRLGWMFPTTGDTVEFILPPEVRNGRDDVVVLDKDGRRVSFDRLQVTPKGEKI,glycan array binding signal (z-score),[1],-0.849
same,glycan array binding signal (z-score),[2],1.3
same,glycan array binding signal (z-score),[3],0.318
same,glycan array binding signal (z-score),[4],-0.478
same,glycan array binding signal (z-score),[5],-0.252
same,glycan array binding signal (z-score),[6],-0.849
same,glycan array binding signal (z-score),[7],-0.021
same,glycan array binding signal (z-score),[8],-0.733
same,glycan array binding signal (z-score),Gal(a1-3)Gal(b1-3)GlcNAc,-0.563
same,glycan array binding signal (z-score),[9],0.062
same,glycan array binding signal (z-score),[10],-0.51
same,glycan array binding signal (z-score),Gal(b1-3)Gal(b1-4)GlcNAc,-0.643
same,glycan array binding signal (z-score),[11],-0.544
same,glycan array binding signal (z-score),Gal(b1-3)GlcNAc6S,-0.625
same,glycan array binding signal (z-score),[12],2.48
same,glycan array binding signal (z-score),[13],-0.46
same,glycan array binding signal (z-score),Gal(b1-4)GlcNAc6P,-0.685
same,glycan array binding signal (z-score),[14],-0.337
same,glycan array binding signal (z-score),Gal6S(b1-4)Glc,-0.719
same,glycan array binding signal (z-score),[15],-0.337
same,glycan array binding signal (z-score),GalNAc(b1-3)GalNAc,-0.689
same,glycan array binding signal (z-score),GalNAc(b1-3)GlcNAc,-0.637
same,glycan array binding signal (z-score),[16],-0.441
same,glycan array binding signal (z-score),[17],-0.172

# Source: the supplement of paper PMC8728848
